In PubChem BioAssay (NCATS):
Records with an inconclusive call do not appear. Active and inactive are the calls of the source. Calls come from the whole dose curve; as a rule, active = well fitted cell-killing curve with a large enough effect; inconclusive = small, poorly fitted or top-dose-only effect, or effect the other way; inactive = no such curve, though single readings can be large or run the other way.

Experiment: Quantitative highthroughput screen to assess conditional lethalithy of NOMO1 cells grown in Human Plasma-Like Medium with dialyzed fetal bovine serum (HPLM+ds) (AID 1963878); note: nearly all actives have a fitted effect of over 35% in size
Conditions: NOMO1 AML cells in HPLM+ds, CellTiter-Glo viability, 48 h; series mostly up to 45.8 µM; viability: at the top concentration
Source text: Assay Provider: Jason Cantor Ph.D.
Department of Biochemistry
University of Wisconsin-Madison, Madison, WI, USA
Chemical screening studies have identified drug sensitivities across hundreds of cancer cell lines but most putative therapeutics fail to translate. Discovery and development of drug candidates in models that more accurately reflect nutrient levels in human blood is a major challenge. Here we performed high-throughput screens in conventional versus Human Plasma-Like Medium (HPLM) to identify compounds that were "missed" when screening using the artificial culture condition. Sets of conditional anticancer compounds spanned phases of clinical development and included non-oncology drugs were assessed. […] We also traced conditional phenotypes for several chemotherapeutics to availability of HPLM-specific metabolites and confirmed others for compounds whose reported targets are encoded by nonessential genes. Our findings establish generalizable strategies for exploiting conditional lethality in HPLM to reveal therapeutic candidates and mechanisms of action in cancer cells.
Described herein are the results of each viability screens against three cell lines: NOMO1 (an acute myeloid leukemia cell line); P12-Ichikawa (a T-cell acute lymphoblastic leukemia); and SEM (a B-cell ALL). Each assay was screened using 3 different cell culture media: homemade human plasma-Like medium with 10% dialyzed fetal bovine serum (HPLM+ds); RPMI1640 with 10% untreated FBS and 5mM glucose (RPMI+s); and RPMI1640 with 10% dialyzed fetal bovine serum and 5 mM glucose (RPMI+ds).
PROTOCOL TABLE (as described by Inglese J, Shamu CE and Guy RK. 2007)
SEQUENCE No. (e.g., 1, 2, 3, etc.); […] (e.g., Cells, Incubation, Reagent, etc.); VALUE and DESCRIPTION.
1; Cells; 5 uL; white, solid bottom 1536-well Greiner assay plate.
2; Compounds; 23 nL; Kalypsis pin tool (Wako USA) equipped with a 1536-well pin head to transfer to the assay plates.
3; Incubation; 48 hours; 37C incubation.
4; Reagent; 3 uL; CellTiter Glo (Promega).
5; Incubation; 5 min, room temperature
6; Detection; Luminescence, Viewlux PerkinElmer.
NOTES (numbers refer to Sequence numbers above)
1. Briefly, 5 ul of cell reagent was dispensed using a Multidrop Combi Dispenser. The NOMO1 and SEM cells were plated at 500 cells/well and the P12-Ichikawa line at 1000 cells/well.
2. After seeding the cells, 23 nL of MIPE 4.1 library compounds (in DMSO) were added to each plate using a Kalypsys 1536 Pintool dispenser. Bortezomib at final concentration of […] and DMSO were added to each plate as positive and negative controls respectively. For each screen, MIPE 4.1 compounds were added over an eleven-point concentration range […] in 3-fold dilutions.
3. Each plate was covered with a stainless steel gasketed lid to prevent evaporation and incubated for 48 hour at 37C, 95% relative humidity, and 5% CO2.
4-5. Three microliter CellTilter-GloTM luminescent substrate mix (Promega) reagent was added to the assay plate and incubated at room temperature for 5 min.
6. The luminescence signal was measured using a ViewLux (PerkinElmer) multiplate reader with a 2 second exposure time per plate. Data for each compound were normalized as percent viability such that measurements for DMSO and the empty well controls in each plate were defined as 100% and 0%, respectively.
Potency is the fitted concentration of half-maximal effect.

SMILES	Potency	viability
N=c1c2c(-c3ccccc3)c(-c3ccccc3)n(Cc3ccccc3)c2ncn1C1CCC(O)CC1 (stereo not given)	16.6 µM (active)	
O=[N+]([O-])c1ncc[nH]1		89% (inactive)
CCN1C[C@]2(OC(=O)c3ccccc3NC(C)=O)CC[C@H](OC)[C@@]34[C@H]5CC6[C@@H](OC)C[C@](O)(C(C[C@@H]23)[C@@H]14)[C@@]5(O)[C@@H]6OC		104% (inactive)
Clc1ccccc1C(c1ccccc1)(c1ccccc1)n1cccn1		113% (inactive)
C[C@]12CC[C@H]3[C@@H](CCC4=CC(=O)CC[C@@]43C)[C@H]1CC[C@H]2OC(=O)CCC1CCCC1		101% (inactive)
CCC1(c2ccc(N)cc2)CCC(=O)NC1=O (stereo not given)		96.8% (inactive)
Cc1cccc(C)c1NC(=O)CN1CCCC1=O		101% (inactive)
C#C[C@]1(O)C=C[C@@H]2[C@@H]3CCC4=CC(=O)CC[C@@H]4[C@H]3CC[C@@]21CC		98.3% (inactive)
C1=C2CCCN[C@H]2[C@@H]2C[C@H]1[C@@H]1CCCCN1C2		79.2% (inactive)
CCNC(=O)C[C@@H]1N=C(c2ccc(Cl)cc2)c2cc(OC)ccc2-n2c(C)nnc21	5.9 µM (active)	
CC1=C2C[C@@H]3[C@@H](CC=C4C[C@@H](O)CC[C@@]43C)[C@@H]2CC[C@]12O[C@H]1C[C@H](C)CN[C@H]1[C@H]2C		80.4% (inactive)
O=C(O)c1nn(Cc2ccc(Cl)cc2Cl)c2ccccc12		82.9% (inactive)
COc1cc(OC)c(OC)cc1C=O		78.7% (inactive)
Cc1c(N)nc([C@H](CC(N)=O)NC[C@@H](N)C(N)=O)nc1C(=O)N[C@H](C(=O)N[C@@H](C)[C@H](O)[C@@H](C)C(=O)N[C@@H](C(=O)NCCc1nc(-c2nc(C(=O)NCCC[S+](C)C)cs2)cs1)[C@@H](C)O)C(O[C@H]1O[C@H](CO)[C@H](O)[C@@H](O)[C@@H]1O[C@H]1O[C@H](CO)[C@@H](O)[C@H](OC(N)=O)[C@H]1O)c1cnc[nH]1 (stereo not given in full)	0.935 µM (active)	
CCOC(=O)c1cncn1[C@H](C)c1ccccc1		99.7% (inactive)
C[C@]12Cc3cn[nH]c3C[C@@H]1CC[C@@H]1[C@H]2CC[C@@]2(C)[C@H]1CC[C@]2(C)O		100% (inactive)
O=C(NCC1CCOCC1)c1cnc(Nc2ccc(Cl)cc2Cl)nc1C(F)(F)F		102% (inactive)
O=C(Oc1ccc([N+](=O)[O-])cc1)N1CCN(Cc2cccc(Oc3ccccc3)c2)CC1		101% (inactive)
Cc1nc(-c2ccc(-c3ccc(C(=O)N4CCc5cc6c(cc54)C4(CCN(C)CC4)CO6)cc3)c(C)c2)no1		110% (inactive)
COC[C@@H](NC(C)=O)C(=O)NCc1ccccc1	18.7 µM (active)	

SMILES	Potency	viability
CC(NC(C)(C)C)C(=O)c1cccc(Cl)c1 (stereo not given)	5.9 µM (active)	
C[C@]12CCC(=O)C=C1CC[C@@H]1[C@H]3CC[C@](C)(O)[C@@]3(C)CC[C@@H]12		93.9% [at 92.2 µM] (inactive)
Cc1cc(SCc2sc(-c3ccc(C(F)(F)F)c(F)c3)nc2C)ccc1OCC(=O)O		97% (inactive)
NCC1(CC(=O)O)CCCCC1		81.8% (inactive)
COC1=C[C@@H]2[C@@H]3Cc4ccc(OC)c(O)c4[C@]2(CCN3C)CC1=O		79.7% (inactive)
CN(C)CCc1ccc(O)cc1		94.3% (inactive)
C[C@]12CCC(=O)C(O)=C1CC[C@@H]1[C@H]3CCC(=O)[C@@]3(C)CC[C@@H]12		84.6% (inactive)
CC1(N2CCC(n3c([C@@H]4CCCNC4)nc4ccccc43)CC2)CCCCCCC1	13.2 µM (active)	
Cc1sc2c(c1C)C(c1ccc(Cl)cc1)=N[C@@H](CC(=O)OC(C)(C)C)c1nnc(C)n1-2	0.418 µM (active)	
CCOc1ccccc1-n1c(C(C)N2CCN(C(=O)COc3ccc(Cl)cc3)CC2)nc2ccccc2c1=O (stereo not given)	0.741 µM (active)	
CC[C@H]1C=CC=CC[C@@H](C)[C@H](O)[C@@](C)(O)C(=O)[C@@H](C)[C@H](O)[C@@H](C)C(=O)[C@@H](C)[C@H](O)[C@@H](C)C=CC(=O)O[C@@H]2[C@@H](C)[C@H](CC1)O[C@]1(CC[C@H](C)[C@H](C[C@@H](C)O)O1)[C@H]2C	2.64 µM (active)	
CC(C)(C)[C@]1(O)C[C@@H]2OC(=O)C[C@@]23C(=O)O[C@@H]2OC(=O)[C@H](O)C213 (stereo not given in full)		93.2% (inactive)
COC(=O)[C@@H](N)CCCN=C(N)N[N+](=O)[O-]		102% (inactive)
COc1ccc2c(c[n+](C)c3c4cc5c(cc4ccc23)OCO5)c1OC	20.9 µM (active)	
C#CCN(C)[C@H](C)Cc1ccccc1		82.2% (inactive)
CCCC[N+]1(C)[C@H]2CC(OC(=O)[C@H](CO)c3ccccc3)C[C@H]1[C@H]1O[C@H]12 (stereo not given in full)	11.8 µM (active)	
C[C@]12CC[C@H]3[C@@H](CCC4=CC(=O)CC[C@@]43C)[C@H]1CC[C@H]2O		106% (inactive)
COC[C@H]1OC(=O)c2coc3c2[C@@]1(C)C1=C(C3=O)C2CCC(=O)[C@@]2(C)C[C@H]1OC(C)=O (stereo not given in full)		102% (inactive)
O=C(O)C(=O)c1cn(Cc2ccccc2)c2ccc(-c3ccc(OC(F)(F)F)cc3)cc12		97.1% (inactive)
c1ccc2c(CN3CCNCC3)cccc2c1		80.8% (inactive)
